Source: PubChem BioAssay
KAT2A inh – blocks human GCN5L2 histone acetyltransferase; Q92830; GCN5L2 HAT assay, ThioGlo1 CoA-SH fluorescence; Potency, µM (doses to about 58.9 µM), without a hit: top-dose activity change, negative = inhibition, most hits filed as inhibitors; 0.21% of 390,000 active; AID 504327; also: % is scaled to controls: 0 for no effect and ±100 for the full control effect
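Enzyme at 20nM final was mixed with library compounds for 15 min at room temperature. Peptide H3(1-25) at 75uM, acetyl-CoA at 70uM and ThioGlo1 at 50uM were then added. Plates were read immediately and after 20 min (Ex340nm/Em540nm).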
JMJD2E inh – JMJD2E (human) inhibition; JMJD2E catalytic domain, FDH-coupled NADH fluorescence (FDH is formaldehyde dehydrogenase); Potency, µM (doses to about 57.1 µM), for inactives: at the highest dose activity change, negative = inhibition, most hits filed as inhibitors; 1.6% of 230,000 active; AID 2147; active = well fitted inhibition curve with a large enough effect, not every such curve was filed as active; inconclusive = small, poorly fitted or top-dose-only effect, or another doubt; inactive = no such curve, though single readings can be large or run the other way;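 also: 0% = wells with enzyme and -100% = buffer wells without enzyme; nearly all actives have a fitted effect of over 50% in size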
Target sequence (B2RXH2 1-337 limits assumed): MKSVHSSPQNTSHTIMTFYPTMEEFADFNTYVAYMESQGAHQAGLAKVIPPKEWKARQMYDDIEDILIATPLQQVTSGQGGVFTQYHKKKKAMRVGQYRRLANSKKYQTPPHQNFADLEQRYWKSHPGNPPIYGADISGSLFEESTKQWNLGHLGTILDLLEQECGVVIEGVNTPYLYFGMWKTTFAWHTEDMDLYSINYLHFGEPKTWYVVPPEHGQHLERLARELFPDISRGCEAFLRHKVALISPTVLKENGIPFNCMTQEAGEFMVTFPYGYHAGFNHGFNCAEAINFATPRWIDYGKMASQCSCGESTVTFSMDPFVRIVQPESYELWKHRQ
Epigenetic derep – epigenetic control regulation, reporter derepression | Potency, µM (doses to about 53.9 µM), without a hit: top-dose GFP activation, hits mostly activators | AID 1865 | 0.2% of 280,000 active | murine LDR cells, GFP reporter derepression, 30 h; also: % of control where 0% means no effect; nearly all actives have a fitted effect of over 60% in size
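GFP-positive cell count by laser-scanning cytometry (objects 20–120 um) after 30 h, 37 C compound exposure of murine LDR cells; reporter is CMV-GFP integrated at a silenced locus, inducible by HDAC or DNMT inhibitors.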
NPSR antag – antagonists of human neuropeptide S receptor cAMP signaling | CHO-NPSR cells, cAMP TR-FRET, antagonist mode | Potency, µM (doses to about 38.3 µM), without a hit: top-dose activity change, negative = inhibition, actives largely listed as inhibitors | 1% of 220,000 active; also: % is scaled to controls: 0 for no effect and ±100 for the full control effect; nearly all actives have a fitted effect of over 50% in size
Target sequence (Q6W5P4 whole entry, looked up): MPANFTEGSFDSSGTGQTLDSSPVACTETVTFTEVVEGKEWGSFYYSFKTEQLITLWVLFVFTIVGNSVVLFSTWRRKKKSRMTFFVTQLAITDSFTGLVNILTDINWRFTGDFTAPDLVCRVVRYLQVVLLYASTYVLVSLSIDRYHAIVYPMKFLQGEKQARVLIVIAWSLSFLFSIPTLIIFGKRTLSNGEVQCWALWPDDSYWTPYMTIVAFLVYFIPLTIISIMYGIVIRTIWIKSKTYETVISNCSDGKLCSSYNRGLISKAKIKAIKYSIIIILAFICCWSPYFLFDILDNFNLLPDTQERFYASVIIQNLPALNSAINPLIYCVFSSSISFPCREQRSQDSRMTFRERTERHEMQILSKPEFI
IMPase Li cell – cell-permeable IMPase inhibitors with lithium potentiation. CHO-M1 cells, IP1 TR-FRET (IP-One), carbachol + lithium. Potency, µM (doses to about 59.4 µM), for the others: at the top dose activity, negative = IMPase inhibition, actives largely listed as inhibitors. 0.35% of 210,000 active. AID 1457;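 also: IP1 builds up when IMPase is blocked and the TR-FRET signal falls; plate controls were basal vehicle for no effect and high inhibitor control for full effect; nearly all actives have a fitted effect of over 50% in size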
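CHO cells stably expressing M1 receptor (2000/well) were cultured 16–30 h, then exposed to compounds with a small lithium addition for 30 min at 37C. IP1 was measured by TR-FRET competition; AC50 from Hill fits.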
Sfp inh – inhibitors of Bacillus subtilis Sfp phosphopantetheinyl transferase; Q9F4F7; Biochemical Sfp PPTase activity, qHTS; Potency, µM, for the others: largest response in the series, negative = inhibition, hits mostly inhibitors; 3.5% of 310,000 active;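 also: the enzyme is Sfp with the accession as filed and its product quenches rhodamine fluorescence; 0% = enzyme reaction without inhibitor and -100% = no enzyme wells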
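Step 1, compound plus 15 nM Sfp-PPTase, 15 min, room temperature. Step 2, add rhodamine-CoA (5 uM) and BHQ-2-YbbR (12.5 uM). Step 3, read 525/598 nm fluorescence at 0 and 30 min.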
An asterisk follows results filed as active; u = inconclusive; x = no result shown; [ ] = remark or other dose. Shown are actives, neighbours in structure and some others; about 3.6% of the full set was active somewhere. Unless noted, calls follow the shape of the dose curve; as a rule, active = well fitted curve in the direction sought with a large enough effect; inconclusive = small, poorly fitted or top-dose-only effect, or another doubt; inactive = no such curve, though single readings can be large; an effect the other way counts as inactive or inconclusive. Potency is read from the fitted curve at half-maximal effect.

SMILES	KAT2A inh	JMJD2E inh	Epigenetic derep	NPSR antag	IMPase Li cell	Sfp inh
O=c1cnc2cnc(Nc3ccccc3)nc2n1CCc1ccccc1	-10%	x	x	x	2%	6%
Cc1cc(-c2csc(NC(=O)c3ccc(S(=O)(=O)N(C)C)cc3)n2)c(C)n1-c1ccccc1	-2%	28µM*	1%	-4%	7%	11%
CC[N+](CC)(CC)CCOc1ccc(/C=C\c2ccccc2)cc1	u	25µM*	4%	x	24%	u
CCN1/C(=C\C=C(C(C)=O)C(C)=O)Sc2ccccc21	-9%	-3%	1%	-18%	9%	-2%
O=C(O)c1ccc(-n2c(-c3cc(-c4ccco4)[nH]n3)n[nH]c2=S)cc1	-11%	-6%	-2%	6%[46.1 µM]	-6%[38.3 µM]	45µM*
CC(c1ccncn1)N(C)Cc1nc(-c2ccc(C(F)(F)F)cc2)no1 (stereo unspecified)	0%	19%	-2%	2%	2%	14%
CCCCC(=O)Nc1ncc([N+](=O)[O-])s1	-8%	-3%	0%	7%	2%	13%
Cc1cccc(Nc2nc(-c3ccc(O)c(O)c3)cs2)n1	-12%	x	x	x	x	-12%
Cc1cc(C)n(C(C)CC(=O)Nc2cccc(C#N)c2)n1 (stereo unspecified)	1%	x	-1%	x	x	x
Nc1cccn2c(-c3ccc(Cl)c(Cl)c3)cnc12	-8%	20µM*	5%	-37%	1%	-17%
CCCc1cc(=O)oc2c(CN3CCCC3)c(O)c(Cl)cc12	u	u	2%	7%[7.67 µM]	u	0%
Cc1ccc(NC(=S)NCC2CCN(C(C)c3ccccc3)C2)cc1 (stereo unspecified)	-8%	4%	-4%	-10%	7%	-24%
OCC1=C[C@@H](O)[C@@H]2C=CO[C@@H](OC3O[C@H](CO)[C@@H](O)[C@H](O)[C@H]3O)[C@H]12 (stereo partly specified)	8%	x	x	x	x	5%
CC1(OC(=O)CCc2ccccc2)C(=O)C=C2C=C(c3ccc(C#N)cc3)N(Cc3ccccc3)C=C2C1=O (stereo unspecified)	15%	16µM*	0%	-42%	11%	u
CCOC(=O)c1cccc(OCC(O)CNCCOc2ccccc2F)c1 (stereo unspecified)	-3%	x	x	x	x	-22%
CC[n+]1c(C)sc2sc3ccccc3c21	u	14µM*	0%	5%	x	2.8µM*
N#CC1=C(N)C2=CCCC[C@H]2[C@H](c2ccc(Br)cc2)C1(C#N)C#N	7%	-1%	1%	-16%[46.1 µM]	14%	7.1µM*
Fc1ccccc1NC(=S)Nn1cnnc1	-6%	x	x	x	x	18µM*
O=C(Nc1ccccc1C(=O)O)/C(=C/c1ccc([N+](=O)[O-])cc1)NC(=O)c1ccc(Br)o1	-5%	-1%	1%	-27%	-3%	7.9µM*
COc1ccc(/C=C2\Oc3cc(OCC(=O)N4CCC(C(=O)O)CC4)ccc3C2=O)c(OC)c1	-20%	x	x	x	x	-16%
CC1Cc2ccccc2N1C(=S)NC(=O)c1ccco1 (stereo unspecified)	-6%	4%	-1%	-21%	-6%	40µM*
CCC(C(=O)O)N1C(=O)/C(=C/C(C)=C/c2ccccc2)SC1=S (stereo unspecified)	u	-10%	0%	23%[7.67 µM]	x	u
COC(=O)c1ccc(NC(=S)Nc2ccc(O)cc2)cc1	-10%	1%	-2%	8%	6%	u
O=c1[nH]c(NNC(=S)NC2CCCCC2)nc2c1C1(CCCC1)Cc1ccccc1-2	-16%	u	4%	u	x	79µM*
OC(CNC1CCCc2ccccc21)COc1ccc2ccccc2c1 (stereo unspecified)	-4%	u	-4%	-4%	-10%	-32%
SMILES	KAT2A inh	JMJD2E inh	Epigenetic derep	NPSR antag	IMPase Li cell	Sfp inh
COC(=O)CSc1ncnc2c1sc1nc(-c3ccco3)c3c(c12)CC(C)(C)OC3	-19%	u	-1%	-2%[46.1 µM]	5%[38.3 µM]	11µM*
Nc1nc(-c2ccc(Br)s2)c(Br)s1	-13%	-5%	-1%	-11%[46.1 µM]	11%[38.3 µM]	35µM*
Cc1cccnc1NC(=S)Nc1ncccc1C	-2%	u	2%	-8%	x	-21%
Cc1ccc(NC(=O)c2ccccc2)s1	2%	1%	0%	-5%[46.1 µM]	19%[38.3 µM]	-30%
CCCCCCOC(=O)Sc1nc2ccccc2o1	1%	-9%	1%	u	23%[38.3 µM]	45µM*
O=C(COC(=O)c1ccccn1)Nc1ncc(C(F)(F)F)cc1Cl	-3%	-29%	-3%	10%[46.1 µM]	-14%[38.3 µM]	-26%
C#C[C@]1(O)CC[C@@H]2[C@H]3CCC4=CC(=O)CC[C@H]4[C@H]3C(=C)C[C@@]21CC	-10%	x	x	x	x	6%
Nc1nc(SCC(=O)c2ccc(Br)cc2)c2[nH]cnc2n1	x	x	x	x	-1%	x
O=C(NC1CCCC1)c1ccc2nc[nH]c2c1	-13%	1%	-1%	-18%[46.1 µM]	7%[38.3 µM]	7%
O=C(O)CCN1C(=O)/C(=C\c2ccc(-c3nc4ccccc4s3)o2)SC1=S	0%	-2%	1%	13µM*	23%[38.3 µM]	45µM*
COc1cccc2cc(-c3cn4c(n3)sc3cc(F)ccc34)c(=O)oc12	-5%	x	0%	x	x	x
O=C1SC(Cc2ccccc2)C(=O)N1c1ccccc1 (stereo unspecified)	1%	-1%	0%	0%	x	20%
CN(C)/N=C/C=C1\CCC/C(=C\c2ccc(F)c(F)c2)C1=O	2%	3%	1%	-40%	19%	8.9µM*
CCOC(=O)c1ccc(NC(=O)COc2ccc(CNCCO)cc2OCC)cc1	0%	20%	1%	-1%	8%	16%
CC1(O)C(=O)C=C2C=C(CCCCOCc3ccccc3)OC=C2C1=O (stereo unspecified)	x	x	0%[10.1 µM]	x	x	3%
Cn1c(-c2cc3c(C(F)(F)F)nn(C)c3s2)n[nH]c1=S	-30%	u	3%	-14%[46.1 µM]	-31%[38.3 µM]	u
CCC(c1nnnn1CCc1ccccc1)N(Cc1ccco1)Cc1cc2cccc(C)c2[nH]c1=O (stereo unspecified)	-1%	-28%	-1%	u	30%[38.3 µM]	1%
Oc1cccc(/C=N/Nc2nn3cnnc3c3ccccc23)c1	-6%	-3%	3%	10%	x	5%
CCOC(=O)/C=C/C(=O)OCC(=O)Nc1ccc(Cl)cn1	u	11%	-5%	4%[46.1 µM]	-11%[38.3 µM]	8%
O=C(Nc1ccc([N+](=O)[O-])cc1)Nc1ccc(OC(F)F)c(Cl)c1	-11%	-4%	0%	10µM*	8%	-4%
Cc1ccc(C(=O)CSc2nnc(-c3ccco3)n2C)cc1	-3%	5%	0%	7%	-5%	18%
CCOc1c(C=C(C#N)C#N)c2ccccc2n1CC	-10%	0%	-3%	-13%	11%	50µM*
CC(O)COC(C)(C)C (stereo unspecified)	x	x	x	x	5%	x
CN1CCN(CCCNC(=O)c2ccc(/C=C3/Sc4ccccc4N(Cc4cccc(Cl)c4)C3=O)cc2)CC1	-9%	u	u	-34%	1%	50µM*
